Rows were chosen to be rich in hits. Some 15% of all compounds tested hit in one or more screens of this group.
DT40 TDP1 no CPT: qHTS for Inhibitors of human tyrosyl-DNA phosphodiesterase 1 (TDP1): qHTS in cells in absence of CPT; DT40 Tdp1-/- hTDP1 cells, no CPT, ATP luminescence, 48 h; Potency, µM (highest dose often 46.2 µM), inactives show at the top dose activity change, negative = growth inhibition, most hits filed as inhibitors; 420,000 tested, 15% active; AID 686978, 2013; also: nearly all actives have a fitted effect of over 55% in size
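Camptothecin absent (DMSO only). Human TDP1-complemented DT40 knockout cells, 400 cells/well, 37 °C for minimum 48 hr; ATP measured via CellTiter-Glo, 30 min dark incubation, luminescence.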
ELG1 repair inh: ELG1-dependent DNA repair inhibition. HEK293T ELG1-luciferase reporter, luminescence, 16 h; DNA damage induced by 5-fluorouridine. Potency, µM (doses to about 46.1 µM), without a hit: at the top dose activity change, negative = inhibition, usual class: inhibitors. 330,000 tested, 2.3% active. AID 504467; also: nearly all actives have a fitted effect of over 55% in size
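HEK293T cells expressing luciferase-tagged ELG1 (2,000/well) received 5-Fluorouridine plus compound or DMSO for 16 hr at 37 °C. Luciferase was read by ONE-Glo luminescence after 30 min at room temperature.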
RORg inh: blocks mouse ROR gamma transcriptional activity; P51450; Drosophila S2 Gal4-RORgamma UAS-luciferase reporter, 20 h; Potency, µM (doses to about 53.6 µM), for inactives: top-dose activity change, negative = inhibition, actives largely listed as inhibitors; 310,000 tested, 5.4% active; AID 2551; also: nearly all actives have a fitted effect of over 60% in size
Target sequence (P51450 whole entry, looked up, the tested form may be a part): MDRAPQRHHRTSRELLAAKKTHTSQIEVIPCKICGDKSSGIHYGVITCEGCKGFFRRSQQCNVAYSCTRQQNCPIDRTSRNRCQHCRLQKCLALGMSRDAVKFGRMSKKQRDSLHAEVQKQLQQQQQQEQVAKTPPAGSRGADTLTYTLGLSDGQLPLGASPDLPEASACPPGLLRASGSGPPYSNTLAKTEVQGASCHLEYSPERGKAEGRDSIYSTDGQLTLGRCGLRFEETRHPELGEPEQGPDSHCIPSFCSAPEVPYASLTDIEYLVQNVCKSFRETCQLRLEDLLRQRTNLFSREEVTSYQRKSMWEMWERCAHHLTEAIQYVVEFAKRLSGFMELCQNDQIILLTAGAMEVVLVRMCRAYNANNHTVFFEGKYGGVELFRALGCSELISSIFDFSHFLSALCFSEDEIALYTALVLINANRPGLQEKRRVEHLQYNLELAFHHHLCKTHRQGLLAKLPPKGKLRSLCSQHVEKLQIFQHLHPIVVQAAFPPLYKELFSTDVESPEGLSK
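Drosophila Schneider cells stably carrying a metallothionein-driven Gal4 DBD–ROR gamma fusion and a UAS-Photinus luciferase reporter were exposed to compound for 1 hr, then induced with copper sulfate (700 uM final) for 20 hr at ambient temperature before luminescence reading.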
ALOX12 inh: blocks human arachidonate 12S-lipoxygenase | P18054 | purified 12hLO, xylenol orange hydroperoxide absorbance | Potency, µM (titrated, usually from 108 µM), without a hit: at the highest dose activity change, negative = inhibition, actives largely listed as inhibitors | 580,000 tested, 1.1% active | AID 1671190
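Hydroperoxide product was detected by ferrous iron/xylenol orange as the 573 to 405 nm absorbance ratio. Arachidonic acid at 40 uM (final) was turned over for 30 min at room temperature by 150 nM human 12hLO, pH 7.0 Hepes buffer, after 15 min compound preincubation.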
VP16 counter: Gal4-VP16 reporter inhibition counter-screen | Drosophila S2 Gal4-VP16 UAS-luciferase, luminescence, 20 h | Potency, µM (highest dose often 53.6 µM), inactives show at the highest dose activity, negative = inhibition, usual class: inhibitors | 310,000 tested, 3.5% active | AID 2546;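 also: Gal4-VP16 expression switched on by copper sulfate through the metallothionein promoter; nearly all actives have a fitted effect of over 50% in size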
DT40 TDP1 CPT: growth inhibition of DT40 Tdp1-/-;hTDP1 cells with camptothecin (screen for TDP1 inhibitors). chicken DT40 Tdp1-/-;hTDP1 cells + 20 nM CPT, ATP luminescence, 48 h. Potency, µM (highest dose often 46.2 µM), for the others: top-dose activity change, negative = growth inhibition, hits mostly inhibitors. 420,000 tested, 12% active. AID 686979; also: nearly all actives have a fitted effect of over 55% in size
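Chicken DT40 Tdp1-/- cells stably complemented with human TDP1 were seeded at 400 cells/well in medium containing 20 nM camptothecin, exposed to pin-transferred compounds, and grown at 37 °C for at least 48 hr. Viability was read as ATP luminescence.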
The depositor's hits bear a star; ? = inconclusive; . = no result shown; ! = not confirmed by another sample; [ ] = dose if it differs, or a comment. Calls follow the shape of the dose curve; as a rule, active = well fitted curve in the direction sought with a large enough effect; inconclusive = small, poorly fitted or top-dose-only effect, or another doubt; inactive = no such curve, though single readings can be large; an effect the other way counts as inactive or inconclusive. % is scaled to controls: 0 for no effect and ±100 for the full control effect; potency is read from the fitted curve at half-maximal effect.

SMILES	DT40 TDP1 no CPT	ELG1 repair inh	RORg inh	ALOX12 inh	VP16 counter	DT40 TDP1 CPT
CC(=O)NNC(=S)Nc1ccccc1Cl	.	.	.	13.7%	.	.
Cc1cc(C)n(-c2nc(NCC3CCCO3)c3c4c(sc3n2)COC(C)(C)C4)n1 (configuration not stated)	3.66µM*	18.4µM*	2.82µM*	0.0%	3.16µM*	5.17µM*
NC(=O)CN1C(=O)[C@@H]2CN(C(=O)c3ccccc3)CCN2C1=O	.	.	.	1.5%[176 µM]	.	.
O=C(NCCc1noc(C2CC2)n1)C1CCC1	.	.	.	-5.4%	.	.
Cc1ccn2c(Nc3ccccc3C)c(-c3ccncc3)nc2c1	14.6µM*	?	-20.2%	-25.8%	1.3%	16.4µM*
Cc1c(Cl)cccc1NC(=S)NCc1ccc(Cl)cc1	-24.9%	.	.	34.2%	.	-6.0%
CC(c1ccco1)N(C(=O)c1ccc(Cl)c([N+](=O)[O-])c1)c1ccccn1 (configuration not stated)	20.6µM*	-10.7%	-26.5%	-17.7%	?	20.6µM*
Cc1nc2ccc(NS(=O)(=O)c3ccc(C)c(C)c3)cc2s1	10.3µM*	?	?	-28.2%	?	14.6µM*
O=C(N/N=C/c1cccn1-c1ccccc1)c1ccncc1	-13.9%	4.1%	3.55µM*	190.2%	20µM*	-0.9%
Cc1ccc(NC(=O)C2CC(=O)N(c3n[nH]c4ccccc34)C2)nc1 (configuration not stated)	.	.	.	11.9%	.	.
CCc1nnc(NC(=O)CCN(c2cc(C)cc(C)c2)S(=O)(=O)c2ccc(Cl)cc2)s1	18.4µM*	-17.5%	?	-16.4%	-12.0%	?
NCCC1C2CC3CC(C2)CC1C3 (configuration not stated)	.	.	.	-0.4%	.	.
CCN(C(=O)Cc1nc(-c2cccs2)oc1C)c1cccc(Br)c1	.	.	.	1.9%	.	.
CCOc1ccc(NC(=O)CSc2nnc(-c3ccco3)n2N)cc1	20.3%	20.6%	-15.7%	12.8%	-7.5%	13.9%
O=C(CSc1nnc(-c2c[nH]c3ccccc23)o1)N1c2ccccc2CCc2ccccc21	16.4µM*	?	?	7.0%[57.4 µM]	6.0%	16.4µM*
CC(=O)Oc1cc2c(C(=O)NCCCN3CCOCC3)c(C)oc2c2ccccc12	20.6µM*	3.1%	?	144.7%	-12.5%	14.6µM*
COc1ccc(CNC(=S)NCc2ccc(F)cc2)cc1OC	-23.4%	?	-41.6%	-25.9%	?	-16.8%
C=CCc1ccccc1OCCn1nnc2ccccc21	23.1µM*	-11.9%	-8.5%	-2.5%	-3.5%	?
CC(=O)c1ccc(NC(=O)c2ccc(C)cc2Cl)cc1	.	.	.	-23.0%	.	.
Fc1ccccc1N1CCN(c2ncnc3onc(-c4ccc(Cl)cc4)c23)CC1	20.6µM*	.	.	-15.0%	.	-25.8%
CC(SC(C)c1ccc(F)cc1)C(N)=O (configuration not stated)	.	.	.	-12.2%	.	.
CC(Oc1ccc(F)cc1)C(=O)Nc1ccc(N2CCOCC2)cc1N1CCOCC1 (configuration not stated)	?	-1.1%	.	-13.0%	.	-25.9%
CCC1CCCCN1S(=O)(=O)c1ccc2c(c1)c(=O)n(CC(=O)N1CCCC1)c(=O)n2C (configuration not stated)	.	.	.	2.8%	.	.
CCCCc1ccc(-c2ccc(C#N)cc2)nc1	.	.	.	-49.9%	.	.
CCN(CC)C(=O)CN1C(=O)C(=O)c2ccccc21	0.2%	16.0%	3.8%	-13.3%	4.7%	-13.0%
SMILES	DT40 TDP1 no CPT	ELG1 repair inh	RORg inh	ALOX12 inh	VP16 counter	DT40 TDP1 CPT
COc1ccc(Cl)cc1NC(=S)NCc1cccnc1	?	-3.6%	9.0%	-21.1%	-5.9%	-6.8%
O=C(CSc1cccc[n+]1[O-])Nc1ccccc1Oc1ccccc1	1.46µM*	-11.3%	6.31µM*	1.4%	7.94µM*	0.92µM*
O=C(Nc1nc2ccc(F)cc2s1)c1ccccn1	0.517µM*	?	0.708µM*	-1.3%	1.58µM*	0.651µM*
Cc1cc(C(=O)N/N=C/c2cccs2)cs1	.	.	.	-10.8%	.	.
C/C=C/c1ccc(OCCCNCC(C)O)c(OC)c1 (configuration not stated)	?	10.1%	-5.1%	0.0%	0.0%	?
CC(C)C[C@@H](CO)N(Cc1ccccc1)S(=O)(=O)N(Cc1ccccc1)[C@@H](CO)CC(C)C	18.4µM*	?	.	.	.	16.4µM*!
O=C(CSc1nnnn1C1CCCC1)c1ccc2c(c1)OCCO2	?	?	?	-17.0%	?	20.6µM*
CCOC(=O)Cc1csc(NC(=O)CSc2nnc(-c3ccc(F)cc3)o2)n1	-4.4%	10.6%	3.98µM*	12.3%[57.4 µM]	?	-8.6%
COc1ccc(S(=O)(=O)Nc2ccc(CC#N)cc2)cc1	-13.3%	-1.7%	14.4%	?	3.8%	-15.9%
C=C(C)CNC(=S)N/N=C/c1cccc(C(F)(F)F)c1	.	.	.	26.1%	.	.
Cc1cc(C(=O)COc2ccc(C#N)cc2)c(C)n1C1CC1	18.4µM*	-24.6%	.	5.1%	.	?
Cc1c(CCOC(=O)c2cccc([N+](=O)[O-])c2)sc[n+]1CC(=O)c1ccccc1	?	?	9.3%	1.6%	7.5%	8.2µM*
COc1ccc(C2C=C(C34CC5CC(CC(C5)C3)C4)NC(=S)N2)cc1 (configuration not stated)	?	1.3%	0.794µM*	?	1.58µM*	?
COc1ccccc1Oc1ncccc1CNC(=O)c1ccccc1SC	.	.	.	12.3%	.	.
Cc1ccc(S(=O)(=O)N2CCOCC2)cc1NC(=O)C1=NN(c2ccccc2)C(=O)CC1	-15.8%	3.9%	27.4%	11.3%	-2.2%	-6.7%
CSc1ccc(CNc2ncc(-c3ccccc3)n2C)cc1	18.4µM*	.	.	?	.	?
Cc1[nH][nH]c(=O)c1C(c1ccc(-c2ccc(Cl)c(Cl)c2)o1)c1c(C)[nH][nH]c1=O	2.59µM*	-2.7%	-34.1%	?	-3.4%	3.26µM*
O=C(Nc1ccc(F)cc1)c1ccccc1F	-15.7%	.	0.2%	11.5%	16.1%	-9.4%
O=C(CSc1nc(Cl)nc2nc[nH]c12)NCCc1ccccc1	.	.	.	7.4%	.	.
CC(=O)Nc1ccc(S(=O)(=O)N2CCN(CCc3ccccc3)CC2)cc1	6.2%	-29.0%	14.8%	267.4%	8.7%	-5.0%
COCc1cc(CN2CCN(C)CC2)c(O)c2ncccc12	3.26µM*	-24.3%	3.16µM*	-6.2%	5.62µM*	4.11µM*
COC(=O)c1ccc(NC(=O)Cc2ccc(F)cc2)cc1	?	-0.5%	8.8%	81.3%	0.9%	?
Cc1c(C(=O)N2CCCC2)c(S(=O)(=O)Nc2ccccc2Cl)c(C)n1C	17.3%	0.0%	-3.6%	-3.2%	-1.8%	2.1%

Bioassay records (PubChem)
